In the library only some 3.1% were active in any assay of this set; here they are far more common.
PI4K2A inh – blocks human PI4K2A kinase activity. Q9BTU6. purified PI4K2A, ADP-Glo luminescence, 1 h; active compounds read low. activity change, negative = inhibition, % at 76.9 µM. actives 0.13% (n = 420,000). AID 1346378; in the data active means activity change below about -50%; inconclusive means mostly about -30% to -49%
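Compounds are screened against recombinant PI4K2A using PI as substrate and ATP, the latter dispensed at 300 microM. Reactions run one hour at ambient temperature before ADP-Glo detection; full inhibition defined by wells lacking enzyme.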
KAT2A inh – inhibitors of human GCN5L2 histone acetyltransferase; GCN5L2 HAT assay, ThioGlo1 CoA-SH fluorescence; Q92830; Potency, µM (series often up to 58.9 µM), actives largely listed as inhibitors; actives 0.21% (n = 390,000); AID 504327
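Titration-based screen in which CoA formation is detected via maleimide probe ThioGlo1 (50uM) turning fluorescent on thiol reaction; substrates H3(1-25) 75uM and acetyl-CoA 70uM, GCN5L2 20nM, 20 min incubation at room temperature.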
VDR inh – blocks the human vitamin D receptor; actives 0.93% (n = 400,000); P11473; AID 504847; Potency, µM, actives largely listed as inhibitors; VDR-SRC2-3 peptide fluorescence polarization, 2 h
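Measured by FP: displacement of SRC2-3 coactivator peptide from VDR by library compounds, following a two-hour ambient incubation.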
PLK1 PBD block – PLK1 (human) polo-box domain binding inhibition. actives 2.8% (n = 360,000). Plk1 PBD binding of FITC phosphopeptide, fluorescence polarization. AID 720504. Potency, µM, hits mostly inhibitors. P53350; further: series mostly up to about 57 µM; nearly all actives have a fitted effect of over 65% in size
GLS inh – inhibitors of human glutaminase (GLS) | O94925 | GLS enzymatic activity, qHTS titration | actives 0.21% (n = 410,000) | Potency, µM (series often up to 45.5 µM), usual class: inhibitors
Target sequence (O94925 whole entry, looked up): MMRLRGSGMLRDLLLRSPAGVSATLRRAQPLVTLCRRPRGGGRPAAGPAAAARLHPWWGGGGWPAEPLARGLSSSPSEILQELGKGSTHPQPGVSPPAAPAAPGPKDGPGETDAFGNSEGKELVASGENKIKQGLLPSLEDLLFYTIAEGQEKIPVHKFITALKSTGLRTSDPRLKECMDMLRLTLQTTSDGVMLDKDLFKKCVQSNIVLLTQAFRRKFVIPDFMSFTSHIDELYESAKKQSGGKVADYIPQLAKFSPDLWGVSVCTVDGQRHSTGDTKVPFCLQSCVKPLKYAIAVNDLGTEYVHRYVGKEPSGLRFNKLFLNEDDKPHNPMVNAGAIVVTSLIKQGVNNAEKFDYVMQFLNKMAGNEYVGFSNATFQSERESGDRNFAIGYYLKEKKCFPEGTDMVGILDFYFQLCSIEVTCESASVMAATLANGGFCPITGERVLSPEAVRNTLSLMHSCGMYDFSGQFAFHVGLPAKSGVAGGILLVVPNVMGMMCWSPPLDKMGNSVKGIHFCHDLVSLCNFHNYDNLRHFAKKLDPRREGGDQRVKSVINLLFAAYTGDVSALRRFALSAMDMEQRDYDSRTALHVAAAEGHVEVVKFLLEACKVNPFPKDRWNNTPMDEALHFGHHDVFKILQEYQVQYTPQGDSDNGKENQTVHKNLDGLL
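Coupled fluorescence readout: glutamate oxidase/HRP/Amplex Red detect glutamate formed by hKGA from L-glutamine (1 mM solution added). Buffer 45 mM KH2PO4 pH 8.2, 0.02% Tween-20; reads at t0 and 30 min RT.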
A number is an active result; 0 = inactive; ? = inconclusive; - = not tested or not shown; ! = not confirmed by another sample. Unless noted, the call rests on the fitted dose curve; in most records, active means well fitted curve in the direction sought with a large enough effect; inconclusive means small, poorly fitted or top-dose-only effect, or another doubt; inactive means no such curve, though single readings can be large; an effect the other way counts as inactive or inconclusive.

SMILES	PI4K2A inh	KAT2A inh	VDR inh	PLK1 PBD block	GLS inh
COc1ccc(C(=O)Nc2ccnn2C2CCN(Cc3ccccn3)CC2)cc1	0	0	0	0	0
O=C1[C@@H](CCc2ccccc2)[C@@H]2c3ccccc3C=NN2[C@@H]2c3ccccc3C=NN12	0	-	-	-	-
O=C(Nc1ccccc1)Nc1cccc2ccccc12	0	0	0	0	0
CCCCNC(=S)Nc1cccc2cnccc12	0	0	0	?	0
O=C(O)c1ccc(-c2nc(-c3ccc(Cl)cc3Cl)cs2)cc1	0	0	0	0	0
COc1ccc(C(=O)/C(=C\c2ccco2)N2C=CC=CC2=C(C#N)C#N)cc1	0	0	40µM	21µM	0
NC(=O)c1cc(S(=O)(=O)N2CCc3ccccc3C2)cs1	0	0	?	21µM	0
C=C[C@@]1(C)C[C@H](OC(=O)CSC(C)(C)CNC(=O)[C@@H](N)C(C)C)[C@@]2(C)C(C)CC[C@@]3(CCC(=O)[C@@H]32)[C@H](C)[C@H]1O (some centres undefined)	-	0	0	-	0
COc1cccc(C(=O)Nc2sc3c(c2C#N)CCN(C(C)=O)C3)c1	0	0	79.4µM	23.8µM	0
O=C(Nc1ccc2nc(SCC(=O)N3CCOCC3)sc2c1)c1cccc(Br)c1	0	0	0	-	0
Cc1n[nH]c(=S)n(NC(=O)/C=C/C(=O)Nn2c(=S)[nH]nc(C)c2=O)c1=O	0	0	0	0	11µM
Cc1cc(C)[n+](-c2ccc(Oc3ccccc3)c(S(=O)(=O)[O-])c2)[nH]1	0	0	?	27µM	-
N#C/C(=C\c1ccccc1)C(=O)NNS(=O)(=O)c1ccc(Br)cc1	0	0	44.7µM	21.2µM	?
O=C(O)c1cccc(NC(=S)N/N=C/c2ccccc2OCc2ccc(Br)cc2)c1	0	?	?	23.8µM	0
Clc1ccccc1/C=N/c1cc(-c2ccccc2)nn1-c1ccccc1	0	0	?	17µM	0
CC1(C)S[C@@H]2[C@H](NC(=O)C(c3ccccc3)S(=O)(=O)O)C(=O)N2[C@H]1C(=O)O (some centres undefined)	0	-	-	-	-
COc1ccc(C(C(=O)N(C)C2CCCC2)N(Cc2ccc(F)cc2)C(=O)c2csc(N3CCOCC3)n2)cc1OC (centres undefined)	0	-	-	-	-
Cc1nc(SCC(=O)NCCc2ccccc2)n[nH]1	0	0	0	3.8µM	?
CN1C=CC(=C2C(=O)c3ccccc3C2=O)C=C1	-	0	-	-	-
COC(=O)c1sc(NC(=O)c2ccco2)c(C#N)c1C	0	0	0	23.8µM	0
CCN1C=CC(=C2C(=O)c3ccccc3C2=O)C=C1	-52	?	0	0	0
CCCC1=Nc2cc(C(=O)N3CCCC3)ccc2Sc2ccc(C)cc21	0	0	0	26.7µM	0
CO/S(=N\S(=O)(=O)c1ccc(Cl)cc1)c1ccc([N+](=O)[O-])cc1 (centres undefined)	0	0	?	-	-
O=C(COc1cccc2ccccc12)N/N=C/c1ccccc1OCc1ccc(C(=O)O)cc1	0	?	0	26.7µM	0
CCCCCCSC1=C(C#N)C(=O)NC2(CCCCC2)S1	0	0	?	27µM	0
SMILES	PI4K2A inh	KAT2A inh	VDR inh	PLK1 PBD block	GLS inh
COC(=O)[C@H](Cc1ccccc1)NC(=O)c1cc(COc2c(F)cccc2F)on1	0	0	0	29.9µM	0
CC(C)n1c(=O)[nH]c2ccccc21	0	0	0	0	0
CCCCC1(CO)C(=O)N(c2ccccc2)N(c2ccccc2)C1=O	0	0	0	0	0
COCCCN1C(=O)[C@H](CC(=O)NCC2CCCCC2)[C@]2(C(=O)OC)CCCCC=C12	0	-	-	-	-
O=[S+]([O-])([O-])c1ccc2c(c1)cc([S+](=O)([O-])[O-])c1nn(-c3ccc(/C=C/c4ccc(-n5nc6c([S+](=O)([O-])[O-])cc7cc([S+](=O)([O-])[O-])ccc7c6n5)cc4[S+](=O)([O-])[O-])c([S+](=O)([O-])[O-])c3)nc12	-	-	0	-	-
CCOc1ccccc1C=NNC(=O)c1cccc2ccccc12	0	-	0	0	0
CC(C)CN1C(=O)N2CCc3ccccc3C2CS1(=O)=O (centres undefined)	0	-	-	-	-
O=C(CCS(=O)(=O)c1ccc(Br)cc1)NCCc1ccccc1	0	0	0	29.9µM	0
O=c1cc(-c2ccc(O)cc2)oc2c(O)c(O)c(O)c(O)c12	0	0	0	0	11.2µM
O=C(Nc1cccc(C(=O)OCc2cc(=O)n3ccsc3n2)c1)c1ccc(F)cc1	0	0	0	-	0
NC(=O)C1CCN(c2nc(-c3ccc(OCc4ccccc4)cc3)cs2)CC1	0	-	-	-	-
CCOC(=O)c1ccc(NC(=O)Cn2c(-c3nonc3N)nc3ccccc32)cc1	0	0	?	21µM	0
C[C@H](O)[C@@H]1CN2CCc3c([nH]c4ccccc34)[C@@H]2C[C@@H]1N(C)C(=S)Nc1ccc(C#N)cc1	0	-	-	0	0
COc1ccc(S(=O)(=O)N2CCOCC2)cc1NC(=O)CSc1n[nH]c(C(C)C)n1	0	0	0	27µM	0
O=C(CSc1nc2nc(-c3cccs3)cc(C(F)(F)F)c2c(=O)[nH]1)Nc1c(F)c(F)c(F)c(F)c1F	0	0	0	34µM	0
C[n+]1ccc(/C=C/c2ccc3ccccc3c2)cc1	-	28µM	?	-	-
CCOC(=O)c1sc2nc3c(SCCC(=O)O)cc(C(=O)c4cc(OC)ccc4O)cn3c(=O)c2c1C	0	0	0	?	5.6µM
O=C(CSCc1cccc(Br)c1)NC1CC1	0	0	0	0	0
O=c1[nH]c(N2CCCCC2)nc2ncn(Cc3ccccc3)c12	0	0	?	27µM	0
Cc1cc(C)cc(C(=O)N(C)[C@H](Cc2ccc(-c3ccccc3)cc2)C(=O)N[C@@H](Cc2c[nH]c3ccccc23)C(=O)O)c1	-	31.6µM!	?	-	-
COc1cc(/C=C2/C(=N)N3C(=NC2=O)SN=C3S(C)(=O)=O)ccc1OS(=O)(=O)c1ccccc1	-	0	-	-	-
Cc1ccccc1NC1=C/C(=N\S(=O)(=O)c2ccc(C(=O)O)cc2)c2ccccc2C1=O	?	0	?	0	0
O=C(Nc1nnc(SCc2ccc(Cl)cc2)s1)c1ccco1	0	0	?	2.99µM	?
COc1cccc2c1cc1c(=O)n(CC(=O)N3CCN(c4cccc(C)c4)C(C)C3)nc(C)n12 (centres undefined)	0	0	0	-	0
O=C(COCc1ccccc1)N1CC[C@H]2[C@H](CCCN2Cc2ccc(F)cc2)C1	0	-	-	-	-
SMILES	PI4K2A inh	KAT2A inh	VDR inh	PLK1 PBD block	GLS inh
Cc1ccc(S(=O)(=O)N2CCOCC2)cc1C(=O)Nc1nc(-c2ccccn2)cs1	0	0	?	17µM	0
COc1cccc(Nc2ccc(C(=O)O)cc2N)c1	0	0	0	0	3.2µM
COC(=O)C1CN(Cc2ccc(F)cc2)CCS(=O)(=O)N1Cc1ccc(OC)cc1 (centres undefined)	0	-	-	-	-
COc1ccc(N2CCN(C(=O)CSc3nc(-c4ccccc4)no3)CC2)cc1	0	0	0	-	0
CCCCN(CCCC)Cc1cc2ccccc2c2c1COC2	-81	0	0	0	0
CC(=O)OCC(NC(=O)C(Cc1ccccc1)NC(=O)OC(C)(C)C)C1OC(n2cc(C)c(=O)[nH]c2=O)C(OC(C)=O)C1OC(C)=O (centres undefined)	-	-	0	-	-
COc1ccccc1CNC(=O)NNC(=O)CCn1nc(C)c([N+](=O)[O-])c1C	0	-	-	-	-
N#Cc1c2ccc(O)cc2n2ccccc12	0	0	0	?	11.2µM

Source: PubChem BioAssay (National Center for Advancing Translational Sciences (NCATS))
